Measured values published in PubChem BioAssay AID504891 (National Center for Advancing Translational Sciences (NCATS), 2011).
Out of some 390,000 compounds screened, about 35 (0.009%) were called active. Roughly 6% stayed inconclusive and do not appear here. Calls follow the shape of the dose curve; as a rule, active = well fitted inhibition curve with a large enough effect in the polarisation, with a control signal flat (not every such curve was filed as active); inconclusive = small, poorly fitted or top-dose-only effect, or effect the other way, or a change in a side signal; inactive = no such curve, though single readings can be large or run the other way; the % refers to the polarisation. The entries come from a sample that favours actives as a whole.

molecular target: Peptidyl-prolyl cis-trans isomerase NIMA-interacting 1 (Homo sapiens) (UniProt Q13526); assay: qHTS Assay to Find Inhibitors of Pin1; settings: Pin1 FP peptide displacement, HiFluor488, 10 min; series mostly up to 115 µM; activity, negative = inhibition: at the top concentration
Sequence (Q13526 whole entry, looked up): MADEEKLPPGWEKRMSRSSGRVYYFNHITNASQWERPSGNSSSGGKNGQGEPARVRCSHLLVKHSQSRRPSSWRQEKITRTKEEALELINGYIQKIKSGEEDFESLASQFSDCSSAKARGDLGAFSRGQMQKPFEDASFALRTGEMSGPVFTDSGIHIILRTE
Description: NIH Molecular Libraries Probe Production Network [MLPCN]
NIH Chemical Genomics Center [NCGC]
The unique chemical properties of Pro allow for the adoption of two completely distinct amide bond conformations (cis and trans). Peptidyl-prolyl cis/trans isomerases (PPIases) are evolutionary conserved enzymes that catalyze cis/trans isomerization of peptidyl-prolyl peptide bonds. Distinct from all other PPIases such as cyclophilins and FK506-binding proteins (FKBPs), Pin1 binds a subset of phos.Ser/Thr-Pro-containing proteins using its protein-targeting WW domain and isomerizes only specific phos.Ser/Thr-Pro bonds, which cannot be effectively catalyzed by other known PPIases.
Pin1-catalyzed conformational regulation can control a spectrum of activities of many key regulators in diverse cellular processes such as cell growth, genotoxic and other stress responses, immune response, germ cell development, neuronal differentiation and survival. Pin1 has emerged as a novel molecular timer that modulates its multiple targets at various steps of a given cellular process to synergistically control the amplitude and duration of a cellular response or process. Importantly, Pin1 is tightly regulated by multiple levels and its deregulation has an important role in a growing number of pathological conditions, including cancer, Alzheimer's disease, aging, asthma and microbial infection, providing a potentially new therapeutic option.
The goal of this screen is to find small-molecule inhibitors of Pin1 using a fluorescence polarization competition assay. A HiFluor-488-labeled peptide binds to the active site of Pin1 and can be displaced by compounds. Compounds were screened as a concentration-titration series that ranged from 57 uM to 0.7 nM.
NCGC Assay Protocol Summary:
Pin1 (0.6 uM) was dispensed into black, solid 1536-well plates at 2 uL/well in 10 mM HEPES (pH 7.5), 10 mM NaCl, 0.01% Tween20, 1 mM DTT, and 1% glycerol. Then, 23 nL of compounds or DMSO were delivered to each well using a pin tool. Two uL of Pin1-1b-HiFluor488 peptide (10 mM HEPES (pH 7.5), 10 mM NaCl, 0.01% Tween20, 1 mM DTT, and 1% glycerol, 0.02 uM Pin1-1b-HiFluor488) was then dispensed, and plates were incubated at room temperature for 10 min. The plates were measured on a ViewLux plate reader for fluorescence polarization signal using a 480/20 nM nm excitation filter and 540/25 nM nm S and P emission filters with a 20 second exposure. The %Activity was determined from the corrected fluorescence polarization values. Unlabeled Pin1-1c peptide was used as a control (3.5 mM two-fold serial; 20 uM final concentration) along with a 1x (0.3 uM) and 0x (no-enzyme) Pin1 enzyme control to normalize %Activity of identified inhibitors; 0x enzyme values corresponded to 100%Activity (full inhibition), while 1x Pin1 enzyme values were used to normalize 0%Activity (no inhibition).
Concentration-response curves were fitted to the signals arising from the resulting fluorescence polarization. The concentration-effect curves were then classified based on curve quality (r2), response magnitude and degree of measured activity, and compounds were subsequently categorized based on their curve class.
Keywords: Peptidyl prolyl isomerase, Pin1, fluorescence polarization, MLSMR, MLPCN, NIH Roadmap, qHTS, NCGC

activity, negative = inhibition, inactive:
COC(=O)c1ccccc1S(=O)(=O)Nc1ccc(OC)cc1 12.7%
c1coc(CCNc2ncnc3ccc(-c4ccc5c(c4)OCO5)cc23)c1 26.5%
COc1ccc(C2/C=C\CN(C(=O)c3ccc(C)cc3)C(Cc3ccccc3)C(=O)N2Cc2ccc(F)cc2)cc1 (stereo not drawn) 8.96%
COc1cc(OC)c(NC(=O)c2nc(-c3ccncc3)no2)cc1Cl 17.2%
CC(=O)c1sc(N2C(=O)c3oc4ccccc4c(=O)c3C2c2ccc(C)cc2)nc1C (stereo not drawn) -2.64%
Cc1cc(C)cc(NC(=O)CSc2nc(=O)n(CCN3CCOCC3)c3c2CCC3)c1 -1.89%
CCOC(=O)N1CCc2c(sc3c2c(=O)n(Cc2ccccc2)c(=O)n3CC(=O)Nc2cccc(C)c2)C1 16.1%
COc1ccc(OC)c(NC(=O)C2CCN(S(=O)(=O)c3ccc(C)cc3)CC2)c1 12.5%
CCc1nnc(SCc2c(F)cccc2Cl)c2cc3sccc3n12 0.246%
COc1cccc(OC2=NS(=O)(=O)c3ccccc32)c1 25% [at 163 µM]
Cc1cc2c(s1)c1cnn(Cc3cc(F)c(Cl)cc3Cl)c(=O)c1n2C -4%
CC(=O)Nc1ccc(S(=O)(=O)N2N=NC3C2C2CC4C3(CN(C(=O)OC(C)(C)C)S4(=O)=O)O2)cc1 (stereo not drawn) 1.34%
OCCNc1ncnc2oc(-c3ccco3)c(-c3ccco3)c12 -1.56%
O=[S+]([O-])(c1ccc(OC(F)(F)F)cc1)N1CCN([S+](=O)([O-])c2ccc3c(c2)OCCO3)CC1 0.0725%
O=C(CNC(=O)c1ccc(Cl)c(C(F)(F)F)c1)OC(C(=O)Nc1cc(C(F)(F)F)ccc1Cl)c1ccccc1 (stereo not drawn) -2.44%
CC(C)c1ccc(NC(=O)C2CCN(c3nc(-c4ccc(C(C)C)cc4)no3)CC2)cc1 1.54%
CCC(=O)N1CCc2cc(CNS(=O)(=O)c3ccc(Br)s3)ccc21 -1.02%
Cc1ccc(NC(=O)c2cc3cc(C)ccc3n2C)cc1
Cc1cccc(N2CCN(S(=O)(=O)c3ccc4[nH]c5c(c4c3)CCCCC5)CC2)c1C 16.4%
COC(=O)c1ccc(NC(=O)c2cnn(-c3ccc(Cl)cc3)c2C2CCN(C(=O)OC(C)(C)C)CC2)cc1 22.6%
CCOc1ccc2oc(=O)cc(CN3CCN(C(=O)c4ccc(F)cc4)CC3)c2c1 -0.135%
COc1ccc(NC(=O)CCc2nnc3n(CC(C)C)c(=O)c4ccccc4n23)cc1OC 0.559%
CC(=O)N1CCCc2ccc(NS(=O)(=O)c3ccc(F)cc3F)cc21 49.4%
COc1ccccc1CNC(=O)c1ccc(NC(=O)N2CC(C)Sc3ccccc32)cc1 (stereo not drawn) 7.05%
Cc1cccc(S(=O)(=O)c2cn(Cc3ccccc3)c3cc(N4CCOCC4)c(F)cc3c2=O)c1 9.72%
O=C(c1ccco1)n1nc(-c2ccc(Cl)cc2)nc1NCc1ccccc1 -4.7%
COc1ccc(-c2ccc(C3C4C=CCCC4(C)C(=O)N3Cc3ccccc3)c(F)c2)cc1OC (stereo not drawn) -0.544%
COc1ccc(CNC(=O)c2ccc3c(c2)nc2n3CCOC2)c(OC)c1 0.756%
CC(C)(C)c1ccc(C(=O)NCC(c2ccc(Cl)cc2)N2CCOCC2)cc1 (stereo not drawn) 7.78%
CCc1ccccc1NC(=O)N1CCC2(CC1)Oc1ccccc1C(=O)N2Cc1ccccc1F -1.18%
O=C(Cn1c(-c2cccs2)cc2ccccc21)NCCc1ccc(Cl)cc1 1.33%
Cc1cc2n(n1)C(c1cc(C(C)(C)C)c(O)cc1O)Nc1ccccc1-2 (stereo not drawn) 5.72%
CCOc1ccccc1NC(=O)Cn1c(=O)n(-c2cccc(C)c2)c(=O)c2c1c1cc(OC)ccc1n2C -2.84%
Cc1noc(C)c1-c1ccc2ncnc(NCc3ccc(F)c(F)c3)c2c1 -7.12%
CCC(=O)Nc1ccccc1-c1nc2ccccc2n(CC(=O)Nc2ccc(C)c(C)c2)c1=O -8.24%
CCOc1ccccc1CNC(=O)c1ccc2c(c1)nc1n2CCC(C)C1 (stereo not drawn) -1.31%
CC(C)Oc1cccc(-c2cnc(N3CCC(C(N)=O)CC3)s2)c1 1.95%
O=C(CSc1nc(-c2cccc(F)c2)[nH]c1-c1ccccc1)Nc1ccc2c(c1)OCO2 16.5%
C=CCNC(=O)c1ccc2nc(-c3ccco3)c(-c3ccco3)nc2c1 20.3%
Cc1ccc(S(=O)(=O)CCC(=O)OCC(=O)N(C)C2CCS(=O)(=O)C2)cc1 (stereo not drawn) -16%
COc1ccc(-c2nc(=N)sn2-c2ccccc2)cc1 8.42%
COc1ccc(N2CCN(C(=O)c3c(C)oc4nc(C)nc(N5CCCC5)c34)CC2)cc1 7.79%
COc1ccccc1/C=C/c1nc(C#N)c(NC(C)c2ccccc2)o1 (stereo not drawn) 6.03%
